Experimental findings from PubChem BioAssay (Tox21) are described below.

Structures are written as SMILES. Records with an inconclusive call do not appear. Unmarked numbers belong to inactive results. Calls come from the whole dose curve; as a rule, active = well fitted cell-killing curve with a large enough effect in the repeat runs (not every such curve was filed as active); inconclusive = weak or mixed curves, or effect the other way; inactive = no such curve, though single readings can be large or run the other way.
% is set by controls: 0 for no effect and ±100 for the full control effect.

This assay can be described thus: qHTS assay to identify small molecule antagonists of the estrogen related receptor signaling pathway with the pleiotropic PPARgamma coactivator (PGC) from Tox21 10K library - cell viability counter screen (AID 1224840). Note: nearly all actives have a fitted effect of over 40% in size. The conditions noted are these: PGC/ERR reporter cells viability, CellTiter-Fluor, 17.5 h; series mostly up to 92.4 µM; viability change, negative = cytotoxic: at the top concentration. An excerpt:
National Center for Advancing Translational Sciences [NCATS]
NIH Chemical Genomics Center [NCGC]
U.S. Environmental Protection Agency [EPA]
National Institutes of Environmental Health Sciences [NIEHS]
National Toxicology Program [NTP]
U.S. Food and Drug Administration [FDA]
Estrogen related receptors (ERRs), the first orphan nuclear receptors discovered, play an important role in the control of cellular energy metabolism. ERRs are required for high-energy production in response to the environmental challenges. The pleiotropic PPARgamma coactivator (PGC) is a major partner of ERR and a key regulator in energy homeostasis. Together they have been implicated in the etiology of metabolic disorders such as Type 2 diabetes and metabolic syndrome. ERR-alpha was also identified as an adverse marker for breast cancer progression; ERR-alpha-positive tumors have a poor prognosis. To screen and to identify environmental compounds that perturb the ERR and PGC/ERR signaling pathways could provide valuable information for potential therapeutic or preventive measures in the treatment of metabolic disease. To differentiate true PGC/ERR antagonists or agonist from cytotoxic substances, the assay is multiplexed with cell viability assay.
Tox21 Assay Protocol Summary:
The PGC/ERR cells were dispensed at 2,000 cells/5 ul/well in 1536-well white plates using a Multidrop dispenser. After the assay plates were incubated at a 37 C/5% CO2 incubator for 6 hours, 23 nL of compounds dissolved in DMSO, positive and negative controls or DMSO only was transferred to the assay plate by a pin tool. The plates were incubated at 37 C for 17.5 hours. 1 ul/well of CellTiter-Fluor reagent was added into the assay plates using a Flying Reagent Dispenser. After 30-minute incubation at 37 C/5% CO2, the fluorescence intensity in the plates was measured using a ViewLux plate reader.
A general note: qHTS replaces the single test concentration by a dilution series.
As for `Nc1ccn([C@@H]2O[C@H](CO)[C@@H](O)C2O)c(=O)n1` (stereo not given in full), the “viability change, negative = cytotoxic” value was 7.79%.

`O=C(O)CC(C(=O)O)S(=O)(=O)O` (stereo not given): the “viability change, negative = cytotoxic” value was 0.31%.

As for `O=C1CCCCCCCCCCCCCCO1`, the “viability change, negative = cytotoxic” value is 0.863%.

For `CC(C)C(=O)OC(=O)C(C)C`, the “viability change, negative = cytotoxic” value is 2.7%.

Take `Cc1ccc(C(=O)c2ccccc2)cc1`: the “viability change, negative = cytotoxic” value was 2.27%.

Consider `C=CCOCC(O)CO` (stereo not given), for which the “viability change, negative = cytotoxic” value is 1.32%.

As for `O=Cc1cccc(Br)c1`, the “viability change, negative = cytotoxic” value was 3.1%.

As to `CC(=O)Nc1ccc(OCC(O)CNC(C)C)cc1` (stereo not given), the “viability change, negative = cytotoxic” value is 10.4% [at 42.5 µM].

With `CNCCO`, the “viability change, negative = cytotoxic” value was 12.1%.

Consider `CC(C)(CCC(=O)O)C(=O)O`, for which the “viability change, negative = cytotoxic” value was 1.14%.

Regarding `CCCCOCCOC(=O)CCCCCCCCC(=O)OCCOCCCC`, the “viability change, negative = cytotoxic” value was 1.07%.

In the case of `CC(C)C[C@@H](N)C(=O)O`, the viability change, negative = cytotoxic is -8.03% [at 19 µM].

Consider `CCOC(=O)c1ccccc1`, for which the “viability change, negative = cytotoxic” value is 11.8%.

For `CC(=O)c1ccccc1[N+](=O)[O-]`, the “viability change, negative = cytotoxic” value is 5.74%.

On to `NC(N)=NCCN1CCCCCCC1`, for which the viability change, negative = cytotoxic is -1.22% [at 0.349 µM].

Regarding `CNC(=O)Nc1ccc(Cl)c(Cl)c1`, the “viability change, negative = cytotoxic” value is -6.07%.

Consider `c1ccc(CCc2ccccc2)cc1`, for which the “viability change, negative = cytotoxic” value is 2%.

`CC(=O)O[C@@]12CO[C@@H]1C[C@H](O)[C@@]1(C)C(=O)[C@H](O)C3=C(C)[C@@H](OC(=O)[C@H](O)[C@@H](NC(=O)OC(C)(C)C)c4ccccc4)C[C@@](O)([C@@H](OC(=O)c4ccccc4)[C@H]21)C3(C)C`: the “viability change, negative = cytotoxic” value is -25.2% [at 42.5 µM].

Turning to `CCCCCCCCCCCCCCCCCCO`, the “viability change, negative = cytotoxic” value was -7.21% [at 42.5 µM].

In the case of `CCCCCCC#CC(=O)OC`, the “viability change, negative = cytotoxic” value is 5.05%.

As to `CC(CC=O)CC(C)(C)C` (stereo not given), the “viability change, negative = cytotoxic” value was -5.15%.

Take `Cc1ccc(C(=O)Nc2ccc(S(=O)(=O)O)c3cc(S(=O)(=O)O)cc(S(=O)(=O)O)c23)cc1NC(=O)c1cccc(NC(=O)Nc2cccc(C(=O)Nc3cc(C(=O)Nc4ccc(S(=O)(=O)O)c5cc(S(=O)(=O)O)cc(S(=O)(=O)O)c45)ccc3C)c2)c1`: the “viability change, negative = cytotoxic” value is -7.4% [at 42.5 µM].

In the case of `CCN(C=O)CC`, the “viability change, negative = cytotoxic” value is -2.56%.

For `NO`, the “viability change, negative = cytotoxic” value was 1.98%.

Turning to `[Ca+2]`, the “viability change, negative = cytotoxic” value is 4.74%.

For `C=CC(=O)OCCCl`, the “viability change, negative = cytotoxic” value is -0.164%.

Take `CC[C@H]1OC(=O)[C@H](C)[C@@H](O[C@H]2C[C@@](C)(OC)[C@@H](O)[C@H](C)O2)[C@H](C)[C@@H](O[C@@H]2O[C@H](C)C[C@H](N(C)C)[C@H]2O)[C@](C)(OC)C[C@@H](C)C(=O)[C@H](C)[C@@H](O)[C@]1(C)O`: the “viability change, negative = cytotoxic” value was 0.473%.

Regarding `CO[Si](C)(OC)c1ccccc1`, the “viability change, negative = cytotoxic” value was 1.03%.

Take `CCOC(=O)C(=O)CCCCCCl`: the “viability change, negative = cytotoxic” value is 0.815% [at 42.5 µM].

`CCCOC(=O)CC`: the “viability change, negative = cytotoxic” value was 2.34%.

Take `Nc1ccn([C@@H]2O[C@H](CO)[C@@H](O)[C@@H]2O)c(=O)n1`: the “viability change, negative = cytotoxic” value is 1.29%.

With `CC1(C)OC[C@@H](COC(=O)CCc2ccc(OC[C@@H](O)CNCCNC(=O)N3CCOCC3)cc2)O1`, the “viability change, negative = cytotoxic” value was 19.9% [at 42.5 µM].

As to `[O-][n+]1cccc(CO)c1`, the “viability change, negative = cytotoxic” value is 18.9% [at 42.5 µM].

Take `NC(CCC(=O)O)C(=O)O` (stereo not given): the “viability change, negative = cytotoxic” value was -0.626%.

For the molecule `Cc1ccnc(NS(=O)(=O)c2ccc(N)cc2)n1`, the “viability change, negative = cytotoxic” value was 9.47% [at 42.5 µM].

`COc1ccc2cc1Oc1cc3c(cc1OC)CC[N+](C)(C)[C@H]3Cc1ccc(cc1)Oc1c(OC)c(OC)cc3c1[C@@H](C2)[N+](C)(C)CC3`: the “viability change, negative = cytotoxic” value is 1.6% [at 42.5 µM].

Turning to `O=C(O)CCSCCC(=O)O`, the “viability change, negative = cytotoxic” value was 7.3%.

On to `N[C@H](C(=O)O)[C@@H](O)c1ccc(O)c(O)c1`, for which the “viability change, negative = cytotoxic” value is -3.41% [at 42.5 µM].

As to `Cc1cccc(C)c1NC(=O)CC12CCCN1CCC2`, the “viability change, negative = cytotoxic” value was -3.45% [at 42.5 µM].

For `Clc1cc(Cl)c(Cl)nc1Cl`, the “viability change, negative = cytotoxic” value is 14.7%.
